According to PubChem BioAssay AID1159580 (chemical genetic matrix, 2015):
Several values for one entry are separate records, joined by “and”; a condition that tells them apart may be missing. Equal entries are not always repeated. Hit rate of the full screen: of about 5,500 compounds, about 2,000 (36%) were called active. Inconclusive results (about 18%) are left out. No stated cut-off is given here; in the data, active means normalized growth mostly below about 0.91 (no sharp cut-off); inconclusive means no clear call, values can overlap the other calls; inactive means mostly above about 0.92. Some of the results follow.

Assay: chemical genetic growth profiling, strain panel (AID 1159580);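 further: tested at 20 µM; growth read once vehicle control cultures reached saturation at 30 °C; 1 = growth at the plate median or of vehicle wells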
Settings: S. cerevisiae deletion strains, growth OD

CCC(=O)O[C@H]1CCC2C3CCc4cc(O)ccc4C3CC[C@@]21C (stereo partly drawn)
normalized growth (locus YAL013W, strain DEP1, stronger effect = lower value): 0.7 (active) | normalized growth (locus YAL021C, strain ccr4, stronger effect = lower value): 0.97 (inactive) | normalized growth (locus YAL026C, strain drs2, stronger effect = lower value): 1 (inactive) | normalized growth (locus YAL030W, strain snc1, stronger effect = lower value): 0.988 (inactive) | normalized growth (locus YBL061C, strain skt5, stronger effect = lower value): 0.98 (inactive) | normalized growth (locus YBR009C, strain hhf1, stronger effect = lower value): 0.957 (inactive) | normalized growth (locus YBR021W, strain FUR4, stronger effect = lower value): 0.908 (inactive) | normalized growth (locus YBR023C, strain chs3, stronger effect = lower value): 0.981 (inactive) | normalized growth (locus YBR171W, strain sec66, stronger effect = lower value): 0.997 (inactive) | normalized growth (locus YBR229C, strain ROT2, stronger effect = lower value): 0.999 (inactive) | normalized growth (locus YBR231C, strain swc5, stronger effect = lower value): 0.974 (inactive) | normalized growth (locus YBR279W, strain paf1, stronger effect = lower value): 1 (inactive) | normalized growth (locus YCL011C, strain gbp2, stronger effect = lower value): 0.962 (inactive) | normalized growth (locus YCL016C, strain dcc1, stronger effect = lower value): 0.992 (inactive) | normalized growth (locus YCL029C, strain bik1, stronger effect = lower value): 0.994 (inactive) | normalized growth (locus YCL061C, strain MRC1, stronger effect = lower value): 0.991 (inactive) | normalized growth (locus YCL069W, strain vba3, stronger effect = lower value): 0.997 (inactive) | normalized growth (locus YCR088W, strain abp1, stronger effect = lower value): 0.991 (inactive) | normalized growth (locus YDL005C, strain med2, stronger effect = lower value): 0.966 (inactive) | normalized growth (locus YDL035C, strain GPR1, stronger effect = lower value): 0.975 (inactive) | normalized growth (locus YDL040C, strain nat1, stronger effect = lower value): 1 (inactive) | normalized growth (locus YDL074C, strain BRE1, stronger effect = lower value): 0.447 (active) | normalized growth (locus YDL101C, strain DUN1, stronger effect = lower value): 0.951 (inactive) | normalized growth (locus YDL134C, strain PPH21, stronger effect = lower value): 0.956 (inactive) | normalized growth (locus YDL185W, strain tfp1, stronger effect = lower value): 1.01 (inactive) | normalized growth (locus YDL192W, strain arf1, stronger effect = lower value): 1.01 (inactive) | normalized growth (locus YDR001C, strain nth1, stronger effect = lower value): 0.994 (inactive) | normalized growth (locus YDR069C, strain doa4, stronger effect = lower value): 0.97 (inactive) | normalized growth (locus YDR101C, strain arx1, stronger effect = lower value): 0.986 (inactive) | normalized growth (locus YDR137W, strain rgp1, stronger effect = lower value): 0.854 (inactive) | normalized growth (locus YDR150W, strain NUM1, stronger effect = lower value): 1 (inactive) | normalized growth (locus YDR159W, strain sac3, stronger effect = lower value): 0.596 (active) | normalized growth (locus YDR162C, strain NBP2, stronger effect = lower value): 0.993 (inactive) | normalized growth (locus YDR195W, strain ref2): 0.209 (active) | normalized growth (locus YDR297W, strain sur2, stronger effect = lower value): 0.989 (inactive) | normalized growth (locus YDR318W, strain mcm21, stronger effect = lower value): 1 (inactive) | normalized growth (locus YDR334W, strain swr1, stronger effect = lower value): 0.962 (inactive) | normalized growth (locus YDR335W, strain msn5, stronger effect = lower value): 0.99 (inactive) | normalized growth (locus YDR388W, stronger effect = lower value): 0.987 (inactive) | normalized growth (locus YDR392W, strain spt3, stronger effect = lower value): 0.531 (active) | normalized growth (locus YDR502C, strain sam2, stronger effect = lower value): 0.997 (inactive) | normalized growth (locus YEL003W, strain gim4, stronger effect = lower value): 0.984 (inactive) | normalized growth (locus YEL037C, strain rad23, stronger effect = lower value): 0.995 (inactive) | normalized growth (locus YEL061C, strain CIN8 (second series), stronger effect = lower value): 0.969 (inactive) | normalized growth (locus YEL061C, strain CIN8, stronger effect = lower value): 0.999 (inactive) | normalized growth (locus YER015W, strain faa2, stronger effect = lower value): 0.988 (inactive) | normalized growth (locus YER016W, strain bim1, stronger effect = lower value): 0.996 (inactive) | normalized growth (locus YER110C, stronger effect = lower value): 1.02 (inactive) | normalized growth (locus YER111C, strain swi4, stronger effect = lower value): 0.974 (inactive) | normalized growth (locus YER155C, strain BEM2 (second series), stronger effect = lower value): 0.988 (inactive) | normalized growth (locus YER155C, strain BEM2, stronger effect = lower value): 0.295 (active) | normalized growth (locus YER167W, strain BCK2, stronger effect = lower value): 0.933 (inactive) | normalized growth (locus YFR010W, strain ubp6, stronger effect = lower value): 0.956 (inactive) | normalized growth (locus YGL078C, strain dbp3, stronger effect = lower value): 1.01 (inactive) | normalized growth (locus YGL086W, strain mad1, stronger effect = lower value): 0.985 (inactive) | normalized growth (locus YGL167C, strain pmr1, stronger effect = lower value): 0.98 (inactive) | normalized growth (locus YGL173C, strain kem1, stronger effect = lower value): 0.986 (inactive) | normalized growth (locus YGL227W, strain vid30, stronger effect = lower value): 0.976 (inactive) | normalized growth (locus YGL240W, strain doc1, stronger effect = lower value): 0.972 (inactive) | normalized growth (locus YGL248W, strain PDE1, stronger effect = lower value): 0.961 (inactive) | normalized growth (locus YGL253W, strain hxk2, stronger effect = lower value): 1 (inactive) | normalized growth (locus YGR135W, strain pre9, stronger effect = lower value): 1.01 (inactive) | normalized growth (locus YGR229C, strain SMI1, stronger effect = lower value): 0.584 (active) | normalized growth (locus YGR252W, strain gcn5, stronger effect = lower value): 0.973 (inactive) | normalized growth (locus YHR013C, strain ard1, stronger effect = lower value): 0.885 (inactive) | normalized growth (locus YHR027C, strain rpn1, stronger effect = lower value): 0.992 (inactive) | normalized growth (locus YHR030C, strain SLT2, stronger effect = lower value): 0.968 (inactive) and 0.298 (active) | normalized growth (locus YHR079C, strain IRE1 (second series), stronger effect = lower value): 1.01 (inactive) | normalized growth (locus YHR079C, strain IRE1, stronger effect = lower value): 0.538 (active) | normalized growth (locus YHR094C, strain hxt1, stronger effect = lower value): 0.997 (inactive) | normalized growth (locus YHR129C, strain ARP1, stronger effect = lower value): 0.932 (inactive) | normalized growth (locus YHR142W, strain chs7, stronger effect = lower value): 0.931 (inactive) | normalized growth (locus YHR200W, strain rpn10, stronger effect = lower value): 1.01 (inactive) | normalized growth (locus YIL066C, strain RNR3, stronger effect = lower value): 0.927 (inactive) | normalized growth (locus YIL073C, strain SPO22, stronger effect = lower value): 0.781 (inactive) | normalized growth (locus YIL125W, strain kgd1, stronger effect = lower value): 1 (inactive) | normalized growth (locus YIR030C, strain dcg1, stronger effect = lower value): 1 (inactive) | normalized growth (locus YJL092W, strain hpr5, stronger effect = lower value): 0.984 (inactive) | normalized growth (locus YJL095W, strain BCK1 (second series), stronger effect = lower value): 0.996 (inactive) | normalized growth (locus YJL095W, strain BCK1, stronger effect = lower value): 0.756 (active) and 0.227 (active) | normalized growth (locus YJL115W, strain asf1, stronger effect = lower value): 0.988 (inactive) | normalized growth (locus YJL129C, strain trk1, stronger effect = lower value): 0.814 (active) | normalized growth (locus YJL134W, strain LCB3, stronger effect = lower value): 0.993 (inactive) | normalized growth (locus YJL154C, strain vps35, stronger effect = lower value): 0.995 (inactive) | normalized growth (locus YJL164C, strain tpk1, stronger effect = lower value): 0.904 (active) | normalized growth (locus YJL166W, strain qcr8, stronger effect = lower value): 0.989 (inactive) | normalized growth (locus YJL168C, strain set2, stronger effect = lower value): 1 (inactive) | normalized growth (locus YJL187C, strain SWE1 (second series), stronger effect = lower value): 0.925 (inactive)
